Our source for the inhibition values is PubChem BioAssay.

Molecules are shown by their SMILES. Values without a mark were called inactive. How the calls were made is not given here.

For the assay, the target named is Pantothenate synthetase (Mycobacterium tuberculosis (strain ATCC 25618 / H37Rv)) (UniProt P9WIL5). Put plainly: Recombinant Mtb pantothenate synthetase (PanC) inhibitors, coupled enzyme, confirmatory (AID 375).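 Further: 0% = full reaction with vehicle and 100% = no enzyme background.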 Particulars: coupled enzyme assay; at 10 µM, active compounds read high.
Sequence of Pantothenate synthetase (Mycobacterium tuberculosis (strain ATCC 25618 / H37Rv)) (P9WIL5 whole entry, looked up): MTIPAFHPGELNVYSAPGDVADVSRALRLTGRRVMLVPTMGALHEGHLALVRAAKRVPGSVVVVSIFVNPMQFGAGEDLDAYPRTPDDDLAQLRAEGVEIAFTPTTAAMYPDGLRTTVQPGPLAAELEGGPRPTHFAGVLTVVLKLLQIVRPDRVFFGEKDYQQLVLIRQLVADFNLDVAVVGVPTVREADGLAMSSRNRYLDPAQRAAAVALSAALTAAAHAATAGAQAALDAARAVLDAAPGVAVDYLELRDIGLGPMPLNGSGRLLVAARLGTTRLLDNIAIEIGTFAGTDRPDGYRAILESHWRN
As for `Cc1nc2cc(N3CCCCC3)c(NC(=O)c3cccnc3)cc2c(=O)n1Cc1ccccc1`, the inhibition – broadly, the share of the control response that was lost under treatment – was 1%.

As to `COc1ccc(C2CNC(=O)C2)cc1OC1CCCC1` (configuration not stated), the inhibition is 1%.

In the case of `c1cnn(-c2cc(N3CCOCC3)ncn2)c1`, the inhibition was 0%.

On to `COc1cccc(NC(=O)c2nc3nc(C)cc(C(F)F)n3n2)c1`, for which the inhibition is 0%.

Consider `O=C(CSc1nnc(COc2ccc(Cl)cc2)o1)OC1CCCCC1`, for which the inhibition was 0%.

For `CC1=CCC(C(C)(C)NC(=O)c2ccccc2)C/C1=N\O` (configuration not stated), the inhibition is 0%.

In the case of `O=C(CSc1nnc(-c2ccco2)n1-c1ccccc1)N1CCN(C(=O)c2ccco2)CC1`, the inhibition was 0%.

On to `Cc1cc(C(=O)OCCO)c(C#N)c(N)n1`, for which the inhibition was 0%.

As for `CC1CCN(Cc2nc3c(c(=O)n(C)c(=O)n3C)n2Cc2cccc3ccccc23)CC1`, the inhibition was 0%.

Consider `COc1cc2c(cc1OC)C(C)N(C(=O)Cn1ncc3c1-c1ccccc1OC3)CC2` (configuration not stated), for which the inhibition is 0%.

Turning to `COCCn1c(C23CC4CC(CC(C4)C2)C3)n[nH]c1=S`, the inhibition was 0%.

For the compound `O=C1c2ccccc2NC(c2ccco2)N1O` (configuration not stated), the inhibition was 5%.

On to `COC(=O)C1=C(C)N(Cc2ccco2)C(=O)C1`, for which the inhibition is 0%.

Turning to `C=CCSc1nnc2n(CCc3ccccc3)c(=O)c3c4c(sc3n12)COC(C)(C)C4`, the inhibition was 0%.

For the compound `CC(=O)Nc1cc2c(nc1C)nc(C)n2Cc1ccc(Br)cc1`, the inhibition is 0%.

For `Cc1cccc(OCCCc2c(C)n[nH]c2C)c1`, the inhibition was 0%.

Take `COc1cc(C2=NOC(C(=O)NCc3ccc(F)cc3)C2)cc(OC)c1OC` (configuration not stated): the inhibition is 0%.
